# Test results reported in PubChem BioAssay AID488969 (Vanderbilt High Throughput Screening Facility, 2010).
# In all, about 110,000 compounds were measured (“z-score”: median about -0.1, highest 2% from about 2 on). For the sample, the highest values were picked, then their nearest neighbours and some compounds at random. Active and inactive are the calls of the source.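 How the source made its calls: active means z-score in the third read window above 3 or below -3; inactive means the rest.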
# Target: Metabotropic glutamate receptor 8 (Rattus norvegicus) (UniProt P70579)
# Sequence (P70579 whole entry, looked up): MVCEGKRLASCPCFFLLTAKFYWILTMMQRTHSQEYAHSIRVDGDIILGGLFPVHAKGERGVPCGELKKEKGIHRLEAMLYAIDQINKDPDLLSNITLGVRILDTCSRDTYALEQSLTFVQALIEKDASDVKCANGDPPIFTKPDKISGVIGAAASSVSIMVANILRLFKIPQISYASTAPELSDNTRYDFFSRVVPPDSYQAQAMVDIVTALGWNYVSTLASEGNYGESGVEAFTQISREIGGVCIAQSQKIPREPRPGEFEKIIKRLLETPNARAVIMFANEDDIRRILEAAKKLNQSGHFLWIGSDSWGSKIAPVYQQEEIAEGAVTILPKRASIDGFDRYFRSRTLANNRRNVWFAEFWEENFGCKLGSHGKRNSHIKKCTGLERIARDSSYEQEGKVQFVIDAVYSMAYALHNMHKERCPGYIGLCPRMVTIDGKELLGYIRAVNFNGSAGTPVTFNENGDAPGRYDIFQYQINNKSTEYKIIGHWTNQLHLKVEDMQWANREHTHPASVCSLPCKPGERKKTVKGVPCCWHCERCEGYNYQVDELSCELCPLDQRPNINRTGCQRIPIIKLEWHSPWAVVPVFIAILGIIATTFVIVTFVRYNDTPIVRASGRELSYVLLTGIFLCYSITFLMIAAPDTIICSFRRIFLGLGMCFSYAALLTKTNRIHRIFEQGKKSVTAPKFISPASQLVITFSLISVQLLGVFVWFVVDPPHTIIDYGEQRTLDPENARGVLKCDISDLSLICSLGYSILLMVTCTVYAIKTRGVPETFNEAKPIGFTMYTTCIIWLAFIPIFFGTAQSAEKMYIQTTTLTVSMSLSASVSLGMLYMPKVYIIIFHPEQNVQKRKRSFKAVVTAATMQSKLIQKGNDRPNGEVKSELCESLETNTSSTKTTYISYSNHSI
# Test: rat mGluR8 modulators via GIRK flux, primary screen, cell-based, thallium flux, HTS (AID 488969)
# Conditions: HEK293 rat mGluR8, GIRK (G protein-gated inwardly rectifying potassium channel) thallium flux, FluoZin2; at 10 µM; stronger effect = higher value; submaximal glutamate (EC20) added with thallium
row,SMILES,z-score
1,O=C(Cn1[nH]c(=O)c2ccccc2c1=O)NC1CCCCCC1,0.0122
2,CCOc1cc([C@H]2[C@@H]3CCCC[C@]3(O)CCN2CC(=O)NCc2ccco2)ccc1O,-0.351
3,CC1=CC(C)(C)Nc2ccc(OC(=O)CN3C(=O)C4CCCCC4C3=O)cc21 (stereo not drawn),1.08
4,COc1cc(SC#N)ccc1N=Cc1c(C)[nH]n(-c2cccc3ccccc23)c1=O,-0.32
5,Oc1c(N=Nc2ccccn2)ccc2ccccc12,13.6 (active)
6,CCOc1ccccc1Oc1c(C)oc2c(CN3CCN(CCO)CC3)c(O)ccc2c1=O,-0.395
7,CN(C)c1ccnc2sc3c(NCC(O)CO)ncnc3c12 (stereo not drawn),-0.106
8,CCc1nc(SCC(=O)Nc2c(C)n(C)n(-c3ccccc3)c2=O)n[nH]1,-0.584
9,Nn1c(-c2cccc(Br)c2)n[nH]c1=S,-0.267
10,Cc1c(NC(=O)CSc2nccn2C)c(=O)n(-c2ccccc2)n1C,-0.0895
11,CCN(CC)CCCNc1oc(-c2ccc(OC)c(OC)c2)nc1C#N,-0.222
12,c1cncc(-c2nc3ccccc3[nH]2)c1,-0.186
13,CC(NC(=O)COc1ccc(/C=N/NC(=O)C(=O)Nc2ccccc2Br)cc1)c1ccccc1 (stereo not drawn),0.00853
14,Cc1cs/c(=N\N=C\c2ccccc2)n1Cc1ccco1,-0.431
15,CN1CCOCCOCCN(C)C(=O)N2CCOCCOCCN(CCOCC2)C1=O,1.25
16,Cc1sc2nc(CN3CCCCC3)nc(Cl)c2c1C,-0.502
17,CC(/C=N/n1c(C2CCCCC2)n[nH]c1=S)=C\c1ccccc1,2.13
18,S=C(NCCN1CCOCC1)N/N=C/c1ccccc1,0.728
19,CCc1ccc2c(c1)C(=O)c1ccccc1C2=O,-0.389
20,CC(C)Oc1cccc(C(=O)NC(=S)Nc2ccc3c4c(cccc24)CC3)c1,1.24

row,SMILES,z-score
1,CC(C)(Oc1ccc(Cl)cc1)C(=O)NCc1ccncc1,0.181
2,CC(C)n1nc(C(=O)OCC(=O)c2c[nH]c3ccccc23)c2ccccc2c1=O,-2.75
3,CN1CCN(C(=O)c2sc(=S)n(-c3ccccc3)c2N)CC1,11.1 (active)
4,N#Cc1ccc(C(=O)Nc2nnc(-c3ccccn3)o2)cc1,-0.232
5,S=c1nc[nH]c2c1[nH]c1ccccc12,0.0879
6,CCOC(=O)Nc1cc(C)ccc1OC,0.0736
7,O=C(Nc1nnc(-c2ccco2)o1)c1cccc2ccccc12,0.259
8,COc1ccc(/C=C2\CCCC(C(=O)C(F)(F)F)=C2O)cc1,2.59
9,CCOC(=O)c1c(C)n(C)c2ccc(O)c(CN(C)C)c12,2
10,OC1CCCN(c2c3c(nc4cc(-c5cccc(Cl)c5)nn24)CCC3)C1 (stereo not drawn),-0.591
11,Cc1c([N+](=O)[O-])cc(C(=O)Oc2ccc(Br)cc2C(=S)N2CCCCC2)cc1[N+](=O)[O-],3.58 (active)
12,Cc1cc(C)nc(/N=C2\NC(=O)CC3C(=O)NCCN23)n1 (stereo not drawn),-0.12
13,CC1Cc2ccccc2N1CC(=O)c1c(N)n(Cc2ccccc2)c(=O)n(C)c1=O (stereo not drawn),-0.314
14,Clc1ccc(/C=N/Nc2nn[nH]n2)cc1,-1.27
15,CC(NC(=O)C1CCC1)c1ccc(Br)cc1 (stereo not drawn),-0.264
16,COc1ccccc1NC(=O)CNS(=O)(=O)c1ccccc1,-0.239
17,CN=c1scc(C)n1/N=C/c1ccc(O)c(O)c1O,-0.648
18,CC1(c2ccccc2)CC(C)(C)N2C(=O)/C(=C3\SC(=S)NC3=O)c3cccc1c32 (stereo not drawn),5.26 (active)
19,CC(C)(C)NC(=O)C(=O)NNC(=O)COc1ccc(Br)cc1,1.89
20,COCCNC(=S)NNC(=O)c1ccco1,0.195

row,SMILES,z-score
1,Cc1cccc(-n2c(-c3csc4ccccc34)n[nH]c2=S)c1,2.62
2,CNS(=O)(=O)c1cc(C(=O)NCc2ccco2)ccc1Cl,0.119
3,O=C(C1CCCCC1)N1CCC(c2nc3ccccc3[nH]2)CC1,-0.166
4,Oc1oc(-c2ccccc2)nc1/C=N/c1nccs1,1.54
5,COCC(C)n1c(C)cc(C(=O)CSc2ccc(NC(C)=O)cc2)c1C (stereo not drawn),0.445
6,CCOc1ccc(NC(=O)c2ccco2)cc1,-0.0362
7,Cc1ccccc1NC(=O)c1cn(-c2ccccc2)nc1-c1ccccc1,0.316
8,CC(NC(=S)Nc1ccccc1OC(F)F)C(C)(C)C (stereo not drawn),-0.263
9,O=C(NCCCn1ccnc1)Nc1ccc(Cl)cc1Cl,-0.326
10,CCc1ccc(OCC(=O)N/N=C/c2ccc(OS(=O)(=O)c3ccc(C)cc3)c(OC)c2)cc1,-0.212
11,CCC1CCCCN1c1cc(C)nc2cc(-c3cccc(C)c3)nn12 (stereo not drawn),-0.0418
12,CCOc1cc2c(cc1C(C)(C)C)NC(=O)CS2,-0.538
13,COc1ccc(-c2nnc(NC(=O)C(C)C)o2)cc1,2.14
14,Cc1ccc(C2C3=C(NCCN=C3c3ccccc3)C(=O)N2c2ccccc2)cc1 (stereo not drawn),3.18 (active)
15,COC(=O)c1ccccc1NC(=S)NC(=O)CC(C)C,0.252
16,CC1=C/C(=N\NC(=O)c2ccccc2)CC1,-0.0871
17,CN(c1ccccc1C(=O)Nc1cccc(Cl)c1Cl)S(C)(=O)=O,0.0249
18,O=[N+]([O-])c1ccc(OCCN2CCCCCC2)cc1,0.121
